Columns and labels:
Test in all cases: DAPPL (digital affinity profiling via proximity ligation, sequencing); 10 mM Tris-HCl pH 7.5, 50 mM NaCl, 1 mM DTT, 4% glycerol, room temperature, 30 min; GST-TFs on glutathione beads, 16-mer random dsDNA library, 0.1% formaldehyde crosslink after washing; high values mean tight binding
Conditions in all cases: protein: recombinant; tags: N-terminal GST; dsDNA, one strand shown
[1] = molecular target: T1, ELK1 (Homo sapiens, UniProt P19419 1-428)
T1 sequence: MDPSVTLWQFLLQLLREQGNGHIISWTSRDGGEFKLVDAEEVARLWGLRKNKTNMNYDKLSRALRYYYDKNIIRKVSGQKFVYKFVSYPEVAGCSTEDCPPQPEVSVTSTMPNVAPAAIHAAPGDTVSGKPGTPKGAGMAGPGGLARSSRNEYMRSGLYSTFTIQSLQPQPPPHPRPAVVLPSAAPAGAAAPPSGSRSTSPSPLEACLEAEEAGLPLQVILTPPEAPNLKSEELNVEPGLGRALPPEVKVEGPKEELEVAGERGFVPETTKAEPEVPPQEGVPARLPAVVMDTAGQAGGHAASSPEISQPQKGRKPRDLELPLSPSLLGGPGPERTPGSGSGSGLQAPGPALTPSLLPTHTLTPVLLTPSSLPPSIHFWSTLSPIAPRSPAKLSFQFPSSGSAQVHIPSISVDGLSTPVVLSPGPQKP
Procedure, shortened: (§1)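 Beads coated with glutathione captured GST-fused human transcription factors that had been expressed in yeast, and the factors were then given DNA barcodes and pooled with a tag-only sample. The pools were incubated with 200 nmole of a random double-stranded 16-mer DNA library in Tris/NaCl/DTT/glycerol buffer for 30 min at room temperature, washed, crosslinked with 0.1% formaldehyde and proximity-ligated with BsaI/T4 ligase at 37 °C for 1 h. PCR amplification and Illumina NextSeq500 sequencing came last. Binding signal is each hexamer's read frequency for a factor divided by its frequency for the tag-only sample.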

[2] = molecular target: T2, ERG (Homo sapiens, UniProt P11308 1-479)
T2 sequence: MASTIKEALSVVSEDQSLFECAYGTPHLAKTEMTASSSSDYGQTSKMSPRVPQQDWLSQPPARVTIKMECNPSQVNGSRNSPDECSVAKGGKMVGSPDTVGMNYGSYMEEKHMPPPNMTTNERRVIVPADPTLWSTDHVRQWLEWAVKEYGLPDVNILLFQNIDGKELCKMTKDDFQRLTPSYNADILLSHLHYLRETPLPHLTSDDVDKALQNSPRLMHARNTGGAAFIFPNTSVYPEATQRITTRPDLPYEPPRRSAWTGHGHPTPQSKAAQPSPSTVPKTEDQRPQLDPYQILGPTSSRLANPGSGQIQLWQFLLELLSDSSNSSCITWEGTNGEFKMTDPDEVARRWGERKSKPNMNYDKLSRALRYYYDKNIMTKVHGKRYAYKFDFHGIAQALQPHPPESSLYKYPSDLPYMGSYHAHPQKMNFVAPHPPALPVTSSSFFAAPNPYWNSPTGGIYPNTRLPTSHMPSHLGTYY
Procedure, shortened: as §1

[3] = molecular target: ELF1 (Homo sapiens, UniProt P32519 1-619)
Procedure, shortened: as §1

[4] = molecular target: T3, EHF (Homo sapiens, UniProt Q9NZC4 1-300)
T3 sequence: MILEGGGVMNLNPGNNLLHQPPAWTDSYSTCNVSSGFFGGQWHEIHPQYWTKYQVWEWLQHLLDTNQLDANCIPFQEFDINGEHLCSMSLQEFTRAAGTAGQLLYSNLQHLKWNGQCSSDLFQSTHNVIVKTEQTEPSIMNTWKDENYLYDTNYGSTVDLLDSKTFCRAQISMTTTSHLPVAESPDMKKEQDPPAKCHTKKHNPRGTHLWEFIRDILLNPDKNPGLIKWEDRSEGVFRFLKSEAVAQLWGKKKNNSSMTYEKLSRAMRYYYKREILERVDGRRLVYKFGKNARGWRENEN
Procedure, shortened: as §1

[5] = molecular target: SPIB (Homo sapiens, UniProt Q01892 1-262)
Procedure, shortened: as §1

[6] = molecular target: ETV5 (Homo sapiens, UniProt P41161 1-510)
Procedure, shortened: as §1

[7] = molecular target: T4, SPIC (Homo sapiens, UniProt Q8N5J4 1-248)
T4 sequence: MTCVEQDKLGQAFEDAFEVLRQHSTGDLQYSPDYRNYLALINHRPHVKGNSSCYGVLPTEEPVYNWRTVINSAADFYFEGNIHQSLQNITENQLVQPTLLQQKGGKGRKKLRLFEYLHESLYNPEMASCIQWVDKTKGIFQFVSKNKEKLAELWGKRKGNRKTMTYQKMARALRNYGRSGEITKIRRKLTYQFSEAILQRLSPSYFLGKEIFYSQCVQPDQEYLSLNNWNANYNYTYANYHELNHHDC
Procedure, shortened: as §1

[8] = molecular target: T5, ELK4 (Homo sapiens, UniProt P28324-2 1-405)
T5 sequence: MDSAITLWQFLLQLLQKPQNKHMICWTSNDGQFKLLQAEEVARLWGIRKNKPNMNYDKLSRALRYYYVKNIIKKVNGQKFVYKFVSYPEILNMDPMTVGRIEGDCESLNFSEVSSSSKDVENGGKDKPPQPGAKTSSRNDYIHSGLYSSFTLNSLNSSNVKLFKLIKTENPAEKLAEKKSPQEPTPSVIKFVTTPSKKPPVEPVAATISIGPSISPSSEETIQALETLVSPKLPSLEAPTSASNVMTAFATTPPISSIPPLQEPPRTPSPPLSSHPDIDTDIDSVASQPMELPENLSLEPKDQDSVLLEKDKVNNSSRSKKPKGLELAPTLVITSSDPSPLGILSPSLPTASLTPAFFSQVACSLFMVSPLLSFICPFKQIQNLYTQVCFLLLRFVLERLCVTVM
Procedure, shortened: as §1

[9] = molecular target: T6, ELF3 (Homo sapiens, UniProt P78545 1-371)
T6 sequence: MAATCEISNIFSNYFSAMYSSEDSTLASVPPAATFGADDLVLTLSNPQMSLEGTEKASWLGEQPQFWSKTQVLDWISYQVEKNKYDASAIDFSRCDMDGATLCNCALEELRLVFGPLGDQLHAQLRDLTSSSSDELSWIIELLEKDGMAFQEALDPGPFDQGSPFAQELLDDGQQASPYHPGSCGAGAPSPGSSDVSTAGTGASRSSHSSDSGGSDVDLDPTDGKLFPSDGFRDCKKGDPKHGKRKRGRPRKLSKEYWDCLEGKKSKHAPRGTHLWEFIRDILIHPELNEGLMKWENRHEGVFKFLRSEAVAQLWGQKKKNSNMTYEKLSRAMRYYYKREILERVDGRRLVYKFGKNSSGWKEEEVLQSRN
Procedure, shortened: as §1

[10] = molecular target: ETV1 (Homo sapiens, UniProt P50549 1-477)
Procedure, shortened: as §1

[11] = molecular target: T7, ERF (Homo sapiens, UniProt P50548 1-548)
T7 sequence: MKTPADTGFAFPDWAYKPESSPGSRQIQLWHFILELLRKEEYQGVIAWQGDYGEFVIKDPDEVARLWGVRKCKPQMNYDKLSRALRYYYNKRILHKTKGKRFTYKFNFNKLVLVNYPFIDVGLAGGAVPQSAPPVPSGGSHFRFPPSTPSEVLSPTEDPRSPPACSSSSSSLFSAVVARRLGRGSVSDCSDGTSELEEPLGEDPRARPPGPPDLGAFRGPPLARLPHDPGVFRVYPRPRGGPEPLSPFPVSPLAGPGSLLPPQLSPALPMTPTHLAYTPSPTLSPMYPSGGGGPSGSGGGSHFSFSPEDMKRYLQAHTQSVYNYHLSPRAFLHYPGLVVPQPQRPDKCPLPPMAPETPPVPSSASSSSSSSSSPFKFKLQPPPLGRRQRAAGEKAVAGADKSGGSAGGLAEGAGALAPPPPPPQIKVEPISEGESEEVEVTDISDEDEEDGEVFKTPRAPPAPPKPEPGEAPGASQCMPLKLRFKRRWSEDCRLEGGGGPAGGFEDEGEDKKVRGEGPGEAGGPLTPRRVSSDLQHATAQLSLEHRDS
Procedure, shortened: as §1

[12] = molecular target: T8, ETV3L (Homo sapiens, UniProt Q6ZN32 1-361)
T8 sequence: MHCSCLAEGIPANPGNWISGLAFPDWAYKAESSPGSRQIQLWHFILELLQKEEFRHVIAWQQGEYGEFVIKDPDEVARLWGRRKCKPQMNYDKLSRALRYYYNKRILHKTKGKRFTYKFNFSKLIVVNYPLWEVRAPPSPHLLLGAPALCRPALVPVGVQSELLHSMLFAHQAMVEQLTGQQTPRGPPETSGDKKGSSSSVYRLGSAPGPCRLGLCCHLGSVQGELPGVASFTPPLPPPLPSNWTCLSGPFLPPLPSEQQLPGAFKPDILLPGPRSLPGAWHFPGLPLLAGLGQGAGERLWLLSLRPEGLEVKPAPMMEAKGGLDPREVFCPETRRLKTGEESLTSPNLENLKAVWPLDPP
Procedure, shortened: as §1

[13] = molecular target: T9, ETS2 (Homo sapiens, UniProt P15036 1-469)
T9 sequence: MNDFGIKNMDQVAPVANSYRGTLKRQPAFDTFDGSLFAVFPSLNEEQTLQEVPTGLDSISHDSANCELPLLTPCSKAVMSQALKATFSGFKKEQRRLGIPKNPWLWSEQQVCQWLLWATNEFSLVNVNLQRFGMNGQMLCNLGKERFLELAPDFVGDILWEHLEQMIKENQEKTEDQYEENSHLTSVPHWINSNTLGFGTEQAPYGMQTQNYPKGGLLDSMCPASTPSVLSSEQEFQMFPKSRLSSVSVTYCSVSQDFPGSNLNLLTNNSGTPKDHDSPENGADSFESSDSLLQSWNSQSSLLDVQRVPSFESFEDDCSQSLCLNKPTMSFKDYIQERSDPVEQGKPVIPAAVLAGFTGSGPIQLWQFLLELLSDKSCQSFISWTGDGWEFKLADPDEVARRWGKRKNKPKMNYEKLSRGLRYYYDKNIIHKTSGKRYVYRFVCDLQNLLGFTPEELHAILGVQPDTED
Procedure, shortened: as §1

[14] = molecular target: T10, SPDEF (Homo sapiens, UniProt O95238 1-335)
T10 sequence: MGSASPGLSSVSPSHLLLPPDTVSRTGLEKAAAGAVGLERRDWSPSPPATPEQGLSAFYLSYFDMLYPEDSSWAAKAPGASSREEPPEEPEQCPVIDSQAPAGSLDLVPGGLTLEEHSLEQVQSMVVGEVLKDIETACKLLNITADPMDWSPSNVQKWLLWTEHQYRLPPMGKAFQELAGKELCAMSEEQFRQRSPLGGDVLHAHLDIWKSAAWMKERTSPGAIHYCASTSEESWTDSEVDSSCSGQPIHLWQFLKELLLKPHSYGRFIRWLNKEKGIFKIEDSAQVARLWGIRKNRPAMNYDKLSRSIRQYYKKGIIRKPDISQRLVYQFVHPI
Procedure, shortened: as §1

[15] = molecular target: T11, ETV7 (Homo sapiens, UniProt Q9Y603 1-341)
T11 sequence: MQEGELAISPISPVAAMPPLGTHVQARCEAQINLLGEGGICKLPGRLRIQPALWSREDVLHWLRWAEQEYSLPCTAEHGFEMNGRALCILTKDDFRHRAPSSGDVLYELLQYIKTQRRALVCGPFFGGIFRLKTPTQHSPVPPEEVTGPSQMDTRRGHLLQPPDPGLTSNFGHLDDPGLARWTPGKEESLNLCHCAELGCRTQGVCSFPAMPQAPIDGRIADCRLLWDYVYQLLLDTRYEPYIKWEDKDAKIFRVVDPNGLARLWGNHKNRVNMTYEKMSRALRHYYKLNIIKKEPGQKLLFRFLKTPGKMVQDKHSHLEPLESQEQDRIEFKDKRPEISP
Procedure, shortened: as §1

[16] = molecular target: T12, ETV3 (Homo sapiens, UniProt P41162-2 1-143)
T12 sequence: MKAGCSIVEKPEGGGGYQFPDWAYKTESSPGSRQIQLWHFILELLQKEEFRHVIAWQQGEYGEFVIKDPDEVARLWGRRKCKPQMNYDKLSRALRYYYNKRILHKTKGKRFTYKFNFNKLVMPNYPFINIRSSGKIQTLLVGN
Procedure, shortened: as §1

[17] = molecular target: ETV6 (Homo sapiens, UniProt P41212 1-452)
Procedure, shortened: as §1

Sequence of SPIB (Q01892 whole entry): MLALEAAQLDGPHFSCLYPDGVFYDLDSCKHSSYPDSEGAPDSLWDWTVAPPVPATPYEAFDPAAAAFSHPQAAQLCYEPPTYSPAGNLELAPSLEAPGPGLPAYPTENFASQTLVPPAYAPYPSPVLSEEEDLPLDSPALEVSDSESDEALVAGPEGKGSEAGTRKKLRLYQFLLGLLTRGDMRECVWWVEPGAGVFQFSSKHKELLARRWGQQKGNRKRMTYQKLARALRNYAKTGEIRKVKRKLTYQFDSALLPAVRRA
Sequence of ETV1 (P50549 whole entry): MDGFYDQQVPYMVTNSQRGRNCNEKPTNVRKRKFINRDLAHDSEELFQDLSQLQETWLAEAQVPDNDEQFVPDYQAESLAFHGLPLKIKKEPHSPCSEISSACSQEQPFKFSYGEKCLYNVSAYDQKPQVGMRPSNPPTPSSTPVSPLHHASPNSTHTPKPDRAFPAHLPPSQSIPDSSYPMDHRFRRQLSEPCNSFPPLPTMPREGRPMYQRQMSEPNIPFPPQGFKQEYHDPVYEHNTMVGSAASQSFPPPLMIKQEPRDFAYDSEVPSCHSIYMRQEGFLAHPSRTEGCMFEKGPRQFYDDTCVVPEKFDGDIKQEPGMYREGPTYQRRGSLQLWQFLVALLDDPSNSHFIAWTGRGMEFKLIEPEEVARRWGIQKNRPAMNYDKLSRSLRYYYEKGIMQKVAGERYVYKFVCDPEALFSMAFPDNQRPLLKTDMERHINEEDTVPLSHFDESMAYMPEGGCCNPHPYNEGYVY
Sequence of ETV6 (P41212 whole entry): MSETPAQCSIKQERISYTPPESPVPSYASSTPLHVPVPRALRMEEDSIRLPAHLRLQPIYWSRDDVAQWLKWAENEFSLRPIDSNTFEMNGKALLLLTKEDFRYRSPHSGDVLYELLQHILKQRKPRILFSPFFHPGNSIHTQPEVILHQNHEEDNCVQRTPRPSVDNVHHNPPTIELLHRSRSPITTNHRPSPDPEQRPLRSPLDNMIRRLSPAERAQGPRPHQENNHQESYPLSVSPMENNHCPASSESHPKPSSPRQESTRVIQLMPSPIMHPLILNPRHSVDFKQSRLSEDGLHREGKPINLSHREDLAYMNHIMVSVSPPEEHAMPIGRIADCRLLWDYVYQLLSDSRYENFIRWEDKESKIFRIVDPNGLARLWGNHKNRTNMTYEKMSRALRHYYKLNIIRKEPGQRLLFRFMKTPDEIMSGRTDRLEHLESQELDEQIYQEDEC
Sequence of ELF1 (P32519 whole entry): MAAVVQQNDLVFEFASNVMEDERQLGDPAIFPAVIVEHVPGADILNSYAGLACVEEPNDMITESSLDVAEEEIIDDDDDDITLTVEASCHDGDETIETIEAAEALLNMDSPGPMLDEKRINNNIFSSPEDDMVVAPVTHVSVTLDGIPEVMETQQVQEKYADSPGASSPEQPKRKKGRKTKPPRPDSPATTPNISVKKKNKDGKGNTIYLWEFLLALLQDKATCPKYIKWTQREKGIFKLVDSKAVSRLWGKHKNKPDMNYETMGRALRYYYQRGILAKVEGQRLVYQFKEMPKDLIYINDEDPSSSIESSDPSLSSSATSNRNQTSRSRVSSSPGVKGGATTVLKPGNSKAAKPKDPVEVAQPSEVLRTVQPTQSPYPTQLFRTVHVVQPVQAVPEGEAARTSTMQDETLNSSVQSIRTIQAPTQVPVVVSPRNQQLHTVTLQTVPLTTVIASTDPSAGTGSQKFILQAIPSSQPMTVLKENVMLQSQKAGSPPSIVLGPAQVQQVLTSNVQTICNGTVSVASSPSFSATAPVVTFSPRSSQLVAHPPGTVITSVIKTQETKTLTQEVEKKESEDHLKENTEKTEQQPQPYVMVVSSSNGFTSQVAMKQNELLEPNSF
Sequence of ETV5 (P41161 whole entry): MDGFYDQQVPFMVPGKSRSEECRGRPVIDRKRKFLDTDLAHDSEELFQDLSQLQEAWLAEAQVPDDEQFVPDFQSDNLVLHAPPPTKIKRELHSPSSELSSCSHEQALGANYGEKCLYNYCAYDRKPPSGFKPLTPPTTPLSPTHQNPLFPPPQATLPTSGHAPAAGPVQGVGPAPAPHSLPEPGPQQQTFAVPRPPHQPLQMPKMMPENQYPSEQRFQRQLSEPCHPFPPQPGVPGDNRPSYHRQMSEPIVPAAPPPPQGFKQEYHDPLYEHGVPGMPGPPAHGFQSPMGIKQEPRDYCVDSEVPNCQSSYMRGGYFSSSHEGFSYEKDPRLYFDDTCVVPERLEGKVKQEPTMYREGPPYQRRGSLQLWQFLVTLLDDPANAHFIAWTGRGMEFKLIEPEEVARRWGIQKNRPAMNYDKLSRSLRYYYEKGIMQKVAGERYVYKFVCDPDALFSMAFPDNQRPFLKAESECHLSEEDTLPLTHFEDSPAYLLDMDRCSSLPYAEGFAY

In the case of GGCTAT, the binding signal [1] is reported as 1.06 fold enrichment (6-mer frequency, TF over GST control), the binding signal [2] is reported as 1.07 fold enrichment (6-mer frequency, TF over GST control) and the binding signal [3] is reported as 1.02 fold enrichment (6-mer frequency, TF over GST control). For the same sequence, the binding signal [4] was 1.12 fold enrichment (6-mer frequency, TF over GST control), the binding signal [5] was 1.02 fold enrichment (6-mer frequency, TF over GST control) and the binding signal [6] was 1 fold enrichment (6-mer frequency, TF over GST control). The binding signal [7] was 1.03 fold enrichment (6-mer frequency, TF over GST control), the binding signal [8] was 1.15 fold enrichment (6-mer frequency, TF over GST control) and the binding signal [9] was 1.01 fold enrichment (6-mer frequency, TF over GST control). For the same sequence, the binding signal [10] was 1.07 fold enrichment (6-mer frequency, TF over GST control), the binding signal [11] was 1.06 fold enrichment (6-mer frequency, TF over GST control) and the binding signal [12] was 1.07 fold enrichment (6-mer frequency, TF over GST control). For the same sequence, the binding signal [13] was 1.02 fold enrichment (6-mer frequency, TF over GST control), the binding signal [14] was 1.05 fold enrichment (6-mer frequency, TF over GST control) and the binding signal [15] was 1.12 fold enrichment (6-mer frequency, TF over GST control). The binding signal [16] was 1.06 fold enrichment (6-mer frequency, TF over GST control) and the binding signal [17] was 1.03 fold enrichment (6-mer frequency, TF over GST control).

Reference: paper PMC7862700, “An all-to-all approach to the identification of sequence-specific readers for epigenetic DNA modifications on cytosine”
